Assay results as given in PubChem BioAssay (NCATS).
Records with an inconclusive call do not appear. Entries that show only a call come without a potency. Activity calls are given as the source filed them. Calls come from the whole dose curve; as a rule, active = well fitted cell-killing curve with a large enough effect; inconclusive = small, poorly fitted or top-dose-only effect, or effect the other way; inactive = no such curve, though single readings can be large or run the other way.
Potency is the fitted concentration of half-maximal effect.

Assay: Quantitative highthroughput screen to assess conditional lethalithy of NOMO1 cells grown in Human Plasma-Like Medium with dialyzed fetal bovine serum (HPLM+ds) (AID 1963878); note: nearly all actives have a fitted effect of over 35% in size
Conditions: NOMO1 AML cells in HPLM+ds, CellTiter-Glo viability, 48 h; series mostly up to 45.8 µM
From the text: Assay Provider: Jason Cantor Ph.D.
Department of Biochemistry
University of Wisconsin-Madison, Madison, WI, USA
Chemical screening studies have identified drug sensitivities across hundreds of cancer cell lines but most putative therapeutics fail to translate. Discovery and development of drug candidates in models that more accurately reflect nutrient levels in human blood is a major challenge. Here we performed high-throughput screens in conventional versus Human Plasma-Like Medium (HPLM) to identify compounds that were "missed" when screening using the artificial culture condition. Sets of conditional anticancer compounds spanned phases of clinical development and included non-oncology drugs were assessed. […] We also traced conditional phenotypes for several chemotherapeutics to availability of HPLM-specific metabolites and confirmed others for compounds whose reported targets are encoded by nonessential genes. Our findings establish generalizable strategies for exploiting conditional lethality in HPLM to reveal therapeutic candidates and mechanisms of action in cancer cells.
Described herein are the results of each viability screens against three cell lines: NOMO1 (an acute myeloid leukemia cell line); P12-Ichikawa (a T-cell acute lymphoblastic leukemia); and SEM (a B-cell ALL). Each assay was screened using 3 different cell culture media: homemade human plasma-Like medium with 10% dialyzed fetal bovine serum (HPLM+ds); RPMI1640 with 10% untreated FBS and 5mM glucose (RPMI+s); and RPMI1640 with 10% dialyzed fetal bovine serum and 5 mM glucose (RPMI+ds).
PROTOCOL TABLE (as described by Inglese J, Shamu CE and Guy RK. 2007)
SEQUENCE No. (e.g., 1, 2, 3, etc.); […] (e.g., Cells, Incubation, Reagent, etc.); VALUE and DESCRIPTION.
1; Cells; 5 uL; white, solid bottom 1536-well Greiner assay plate.
2; Compounds; 23 nL; Kalypsis pin tool (Wako USA) equipped with a 1536-well pin head to transfer to the assay plates.
3; Incubation; 48 hours; 37C incubation.
4; Reagent; 3 uL; CellTiter Glo (Promega).
5; Incubation; 5 min, room temperature
6; Detection; Luminescence, Viewlux PerkinElmer.
NOTES (numbers refer to Sequence numbers above)
1. Briefly, 5 ul of cell reagent was dispensed using a Multidrop Combi Dispenser. The NOMO1 and SEM cells were plated at 500 cells/well and the P12-Ichikawa line at 1000 cells/well.
2. After seeding the cells, 23 nL of MIPE 4.1 library compounds (in DMSO) were added to each plate using a Kalypsys 1536 Pintool dispenser. Bortezomib at final concentration of […] and DMSO were added to each plate as positive and negative controls respectively. For each screen, MIPE 4.1 compounds were added over an eleven-point concentration range […] in 3-fold dilutions.
3. Each plate was covered with a stainless steel gasketed lid to prevent evaporation and incubated for 48 hour at 37C, 95% relative humidity, and 5% CO2.
4-5. Three microliter CellTilter-GloTM luminescent substrate mix (Promega) reagent was added to the assay plate and incubated at room temperature for 5 min.
6. The luminescence signal was measured using a ViewLux (PerkinElmer) multiplate reader with a 2 second exposure time per plate. Data for each compound were normalized as percent viability such that measurements for DMSO and the empty well controls in each plate were defined as 100% and 0%, respectively.
For CSCC[C@@H](NC(=O)[C@@H](Cc1ccccc1)NC(=O)CNC(=O)CNC(=O)[C@@H](N)Cc1ccc(O)cc1)C(=O)O, the Potency was “inactive”. With C[C@@H]1[C@H](O)[C@@H](C)C=CC=CCCC=CC=CC=CC=C[C@H](O[C@H]2O[C@@H](C)[C@H](O)[C@@H](N)[C@@H]2O)CC2O[C@](O)(C[C@@H](O)[C@H](O)CC[C@@H](O)C[C@@H](O)C[C@@H](O)CC(=O)O[C@H]1C)C[C@H](O)[C@H]2C(=O)O the Potency was “inactive”. In the case of CC(C)[C@]12O[C@@H]1[C@@H]1O[C@]13[C@]1(O[C@H]1C[C@@H]1C4=C(CC[C@@]13C)C(=O)OC4)[C@H]2O, the Potency is reported as 1.2 nM (active). In the case of Oc1ccc2c3c1O[C@H]1c4[nH]c5c(c4C[C@@]4(O)[C@@H](C2)N(CC2CC2)CC[C@]314)C[C@@]1(O)[C@H]2Cc3ccc(O)c4c3[C@@]1(CCN2CC1CC1)[C@H]5O4, the Potency is reported as “inactive”. In the case of CC(=Cc1csc(C)n1)[C@@H]1C[C@H]2O[C@]2(C)CCC[C@H](C)[C@@H](O)[C@@H](C)C(=O)C(C)(C)[C@@H](O)CC(=O)O1, the Potency is reported as “inactive”. In the case of CN1CCN(C(=O)O[C@H]2c3nccnc3C(=O)N2c2ccc(Cl)cn2)CC1, the Potency is reported as “inactive”. For CC[C@@H]1[C@@H](C)O[C@@](O)([C@@H](C)[C@H](O)[C@H](C)[C@H]2OC(=O)C=CC=C[C@@H](C)[C@@H]([C@@H](C)[C@@H](O)[C@H](C)[C@@]3(O)C[C@H](O[C@H]4C[C@H](O)[C@H](O)[C@H](C)O4)[C@H](CC)[C@@H](C)O3)OC(=O)C=CC=C[C@@H]2C)C[C@H]1O[C@H]1C[C@H](O)[C@H](O)[C@H](C)O1, the Potency was 2960 nM (active). For C#CCN(C)[C@H](C)Cc1ccccc1, the Potency was “inactive”. In the case of COc1ccc(C(CN(C)C)C2(O)CCCCC2)cc1 (stereo not given), the Potency is reported as “inactive”. With CCN1C[C@]2(OC(=O)c3ccccc3NC(C)=O)CC[C@H](OC)[C@@]34[C@H]5CC6[C@@H](OC)C[C@](O)(C(C[C@@H]23)[C@@H]14)[C@@]5(O)[C@@H]6OC the Potency was “inactive”. For CC=C(C)C(=O)N[C@@H](c1ccccc1)[C@@H](O)C(=O)O[C@H]1C[C@@]2(O)[C@@H](OC(=O)c3ccccc3)[C@@H]3[C@]4(OC(C)=O)CO[C@@H]4C[C@H](O)[C@@]3(C)C(=O)[C@H](OC(C)=O)C(=C1C)C2(C)C, the Potency was “inactive”. In the case of CC(C)(C)c1cc(C=C(C#N)C#N)cc(Br)c1O, the Potency is reported as “inactive”. In the case of C[C@]12COC(=O)C[C@@H]1CC[C@@H]1[C@H]2CC[C@@]2(C)[C@H]1CC[C@]2(C)O, the Potency is reported as “inactive”. For O=c1[nH]c2ccccc2n1C1CCN(Cc2ccc(-c3[nH]c4cc5ncnc5cc4nc3-c3ccccc3)cc2)CC1, the Potency was “inactive”. In the case of C[C@](O)(CS(=O)(=O)c1ccc(F)cc1)C(=O)Nc1ccc(C#N)c(C(F)(F)F)c1, the Potency is reported as “inactive”. For C[C@@]12OC(=O)[C@]1([C@@H](O)[C@@H]1C=CCCC1)NC(=O)[C@H]2CCCl, the Potency was 166 nM (active). For CC1=C(O)C(=O)C=C2C1=CC=C1[C@@]2(C)CC[C@@]2(C)[C@@H]3C[C@](C)(C(=O)O)CC[C@]3(C)CC[C@]12C, the Potency was 2960 nM (active). With C[C@]12CCC(=O)C=C1CC[C@@H]1[C@H]3CC[C@](C)(O)[C@@]3(C)CC[C@@H]12 the Potency was “inactive”. With C#CC1(O)CCC2C3CCC4=CC(=O)CCC4(C)C3CCC21C (stereo not given) the Potency was “inactive”. For Cc1ncc(OC[C@@]2(c3cccc(F)c3)C[C@H]2C(=O)Nc2ccc(F)cn2)c(C)n1, the Potency was “inactive”. For Cc1sc2c(c1C)C(c1ccc(Cl)cc1)=N[C@@H](CC(=O)OC(C)(C)C)c1nnc(C)n1-2, the Potency was 418 nM (active). With CCNC(=O)CC1N=C(c2ccc(Cl)cc2)c2cc(OC)ccc2-n2c(C)nnc21 (stereo not given) the Potency was “inactive”. In the case of Cn1cc(C2=C(c3cn(C4CCN(Cc5ccccn5)CC4)c4ccccc34)C(=O)NC2=O)c2ccccc21, the Potency is reported as “inactive”. In the case of C[C@@H]1[C@@H](CC(C[C@H]2O[C@@H]3O[C@]4(C)CC[C@@H]5[C@H](C)CC[C@@H]([C@H]2C)[C@@]35OO4)C[S+](=O)([O-])c2ccc(COC(=O)N(C)C)cc2)O[C@@H]2O[C@]3(C)CC[C@H]4[C@H](C)CC[C@@H]1[C@@]24OO3 (stereo not given in full), the Potency is reported as 418 nM (active). With Cc1c(C(=O)Nc2cccc(C(F)(F)F)c2)cc(-c2ccccc2)n1CCCN1CCOCC1 the Potency was “inactive”. In the case of COC[C@H]1OC(=O)c2coc3c2[C@@]1(C)C1=C(C3=O)[C@@H]2CC[C@H](O)[C@@]2(C)C[C@@H]1OC(C)=O, the Potency is reported as 13200 nM (active). For CCOc1ccccc1-n1c(C(C)N2CCN(C(=O)COc3ccc(Cl)cc3)CC2)nc2ccccc2c1=O (stereo not given), the Potency was 741 nM (active). For C[C@@H]1C[C@@H]([C@H](O)CC2CC(=O)NC(=O)C2)C(=O)[C@@H](C)C1, the Potency was 1180 nM (active). For CC(=Cc1csc(C)n1)[C@@H]1C[C@H]2O[C@@H]2CCC[C@H](C)[C@@H](O)[C@@H](C)C(=O)C(C)(C)[C@@H](O)CC(=O)O1, the Potency was “inactive”. For C1=C2CCCN[C@H]2[C@@H]2C[C@H]1[C@@H]1CCCCN1C2, the Potency was “inactive”. With CN[C@@H]1Cc2cccc3[nH]c(=O)n(c23)C1 the Potency was “inactive”. With CCOP(=O)(OCC)C(C)NC(=O)N(CCCl)N=O (stereo not given) the Potency was “inactive”. In the case of NC1=NC(=O)N2CC12 (stereo not given), the Potency is reported as 4180 nM (active). In the case of CC1=C2C[C@@H]3[C@@H](CC=C4C[C@@H](O)CC[C@@]43C)[C@@H]2CC[C@]12O[C@H]1C[C@H](C)CN[C@H]1[C@H]2C, the Potency is reported as “inactive”. With COC[C@@H](NC(C)=O)C(=O)NCc1ccccc1 the Potency was 18700 nM (active). For COc1cc(C(=O)N2CC[C@@H](O)[C@@H](N)C2)cc2nc(-c3cc4ccccc4n3CC3CC3)n(C)c12, the Potency was 234 nM (active). For C[C@]12Cc3cn[nH]c3C[C@@H]1CC[C@@H]1[C@H]2CC[C@@]2(C)[C@H]1CC[C@]2(C)O, the Potency was “inactive”. For Cc1cccc(C)c1NC(=O)CN1CCCC1=O, the Potency was “inactive”. For O=C(Nc1ccncc1)C(=O)c1cn(Cc2ccc(Cl)cc2)c2ccccc12, the Potency was 59 nM (active). With CCNC(=O)C[C@@H]1N=C(c2ccc(Cl)cc2)c2cc(OC)ccc2-n2c(C)nnc21 the Potency was 5900 nM (active).
